In the library only some 2.8% were active in any assay of this set; here they are far more common.
IDE inh = inhibits human insulin-degrading enzyme in HEK cells | P14735 | FAbetaB cleavage, fluorescence polarization | inhibition, % at 5.59 µM | 320,000 compounds, 0.41% hits;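 active means percent inhibition above the average of all tested compounds plus 3 SD, set per screening campaign, cut at about 16% in these data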;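 further: IDE supplied by intact live HEK cells; FP after avidin binding of uncleaved biotin substrate so inhibition keeps polarization high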
PP1 counter = blocks human PP1-alpha phosphatase, a PP5 counter-screen; inhibition, % at 6.7 µM; P62136; purified PP1alpha, OMFP fluorescence; 320,000 compounds, 0.9% hits;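 active means inhibition above the mean inhibition of all tested compounds plus 3 SD, computed separately for each screening campaign, cut at about 15% in these data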
PP5 inh = inhibitors of human protein phosphatase 5 (PP5) | 320,000 compounds, 0.18% hits | P53041 | inhibition, % at 6.7 µM | purified PP5c, OMFP substrate fluorescence;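 active means inhibition above the campaign's mean inhibition across all tested compounds plus 3 SD, cut at about 9.5% in these data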
Target sequence (P53041 whole entry, looked up): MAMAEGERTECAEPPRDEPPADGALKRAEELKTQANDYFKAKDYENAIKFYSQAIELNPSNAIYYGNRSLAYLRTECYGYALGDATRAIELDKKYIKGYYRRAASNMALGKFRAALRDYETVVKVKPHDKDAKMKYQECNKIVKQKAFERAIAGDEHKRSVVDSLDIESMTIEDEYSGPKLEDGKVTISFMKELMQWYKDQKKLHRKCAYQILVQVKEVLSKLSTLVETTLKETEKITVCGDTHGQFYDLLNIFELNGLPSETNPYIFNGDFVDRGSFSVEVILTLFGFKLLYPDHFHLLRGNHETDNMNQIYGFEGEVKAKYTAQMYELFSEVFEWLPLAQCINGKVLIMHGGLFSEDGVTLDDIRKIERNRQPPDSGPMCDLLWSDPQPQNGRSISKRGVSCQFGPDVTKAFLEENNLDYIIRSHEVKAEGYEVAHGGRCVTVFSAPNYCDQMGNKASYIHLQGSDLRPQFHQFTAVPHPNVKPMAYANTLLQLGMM
Granule exo inh = blocks lytic granule exocytosis | TALL-104 LAMP-1 surface exposure, flow cytometry; cells stimulated with thapsigargin and PMA | inhibition, % at 10 µM | 360,000 compounds, 0.66% hits | AID 651702;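 active means inhibition above about 55%, limit read from the data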
IDE cell activ = activators of human insulin-degrading enzyme in cells | P14735 | HEK cells, FAbeta-B cleavage, fluorescence polarization; 0% vehicle, 100% cell-free pure enzyme wells | activation, % at 5.96 µM | 340,000 compounds, 0.073% hits | AID 493087;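 active means activation above the mean of all tested compounds plus 3 SD, set per screening campaign, cut at about 17% in these data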
SKKanGAS inh = inhibitors of SKKanGAS S. pyogenes growth in kanamycin (SK-promoter or general growth effect). inhibition, % at 7.5 µM. 300,000 compounds, 1.3% hits. BacTiter-Glo, 6 h;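 active means mean replicate score, as percent of positive control median, at least 50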;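 further: strain carries kanamycin resistance gene driven by streptokinase promoter and grows in 40 µg/ml kanamycin; loss of luminescence reflects streptokinase promoter inhibition or plain growth inhibition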
IDE cell inh cf = confirmation of human insulin-degrading enzyme inhibitors in cells; shares compounds with IDE inh; HEK cells, FAbetaB cleavage, fluorescence polarization; inhibition, % at 5.59 µM; 1,200 compounds, 51% hits;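 active means mean inhibition across triplicate wells above the cutoff set by the earlier primary insulin-degrading enzyme screen, cut at about 16% in these data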
HEK cytotox = kills HEK cells in IDE inhibitor counter-screen; shares compounds with IDE inh; HEK293 cytotoxicity, ATP luminescence; inhibition, % at 5.59 µM; 1,200 compounds, 28% hits; in the data active means inhibition above about 22%
Hits are given with their value; n = inactive; u = inconclusive; x = no result shown.

SMILES	IDE inh	PP1 counter	PP5 inh	Granule exo inh	IDE cell activ	SKKanGAS inh	IDE cell inh cf	HEK cytotox
CCN(CC)c1ccc2c(c1)OC(N)=C(C#N)C2c1cccnc1 (stereo not given)	49	n	n	n	n	n	31	70
O=C(/C=C/c1ccco1)Nc1nc(-c2ccccc2)cs1	n	n	n	n	n	n	x	x
COC1=CC(=Cc2c(N)n3nc(CC(=O)N4CCCCC4)sc3nc2=O)C=C(OC)C1=O	40.6	n	n	n	n	n	25.9	n
COc1ccccc1Nc1ccc(NC(=O)c2cccc([N+](=O)[O-])c2C)cc1	17	n	n	n	n	n	n	39
COc1ccc(/C=c2\s/c(=C/C(=O)c3ccc(C)cc3)[nH]c2=O)cc1OC	79	n	n	n	n	62	78	n
CC(C)C(=O)N(c1ccc2oc(=O)sc2c1)S(=O)(=O)c1ccccc1	25	n	n	n	n	n	n	n
CN(C(=O)CN1CCN(c2cnn(-c3ccccc3)c(=O)c2Cl)CC1)C1CCS(=O)(=O)C1 (stereo not given)	n	n	n	n	n	x	x	x
CCOC(=O)C1CCCN(C2=NC(=O)/C(=C/c3ccc(O)c(OC)c3)S2)C1 (stereo not given)	25.0	n	n	n	n	n	75.4	n
Cn1c(SCC(=O)OC2CCCCC2)nnc1-c1ccco1	19	n	n	n	n	n	n	n
Cc1ccc(/C=N\NC(=O)/C(=C\Nc2nccc(C)n2)NC(=O)c2ccccc2)cc1	25.8	n	n	n	n	n	31.4	n
COc1ccc(C(=O)/C=C/c2ccc(N(C)C)cc2)c(OC)c1	82	n	n	n	n	n	26	47
COc1ccc(N(CC(=O)NCc2ccco2)S(=O)(=O)c2ccccc2)cc1	n	n	n	n	n	n	x	x
CN1C(=O)/C(=C/c2ccc(OC(=O)c3ccco3)cc2)SC1=S	n	n	n	n	n	n	x	x
COc1ccc(C)cc1NCc1cc(=O)oc2cc(-c3ccccc3)c(O)cc12	19.6	n	n	n	n	n	n	n
O=C1/C(=C\c2cc([N+](=O)[O-])ccc2O)SC(=S)N1Cc1ccc(Cl)cc1	39.8	n	n	n	n	95.8	130.1	n
CC(C)(CC(=O)O)CC(=O)N1CCN(c2nc3ccc(Cl)cc3s2)CC1	16	n	n	u	n	n	n	n
Cn1c(SCC(=O)Nc2ccc3nc(SCC(=O)N4CCCC4)sc3c2)nnc1-c1ccccc1	21	n	n	x	x	n	n	n
C/C(=N\NC(=O)c1ccccc1OCc1ccc(F)cc1)c1ccccn1	n	n	n	n	n	x	x	x
COc1cccc(/C=N/Nc2nccnc2Cl)c1O	x	x	x	n	n	n	x	x
COc1ccccc1N1CCN(S(=O)(=O)CCNC(=O)C23CC4CC(CC(C4)C2)C3)CC1	20.4	n	n	n	n	n	n	32.3
COc1ccc(OC)c(S(=O)(=O)NC2CC(=O)N(c3cccc(F)c3)C2)c1 (stereo not given)	n	n	n	n	n	n	x	x
O=C(NN=Cc1c(O)ccc2ccccc12)c1ccc2c(c1)OCO2	30	x	x	n	n	x	54	112
Cc1c(-c2ccccc2)oc2c(C(=O)N3CCN(c4ccccc4F)CC3)cccc2c1=O	n	n	n	n	n	n	x	x
CC(C)CSC1=NSC2=NC(=O)/C(=C\c3coc4ccccc4c3=O)C(=N)N12	63	n	n	n	n	61	106	n
Fc1ccccc1CSc1ncnc2c1oc1ccccc12	n	n	n	n	n	n	x	x
Cc1nc(NC(=O)C(C)(C)C)sc1-c1nc(N)sc1-n1cc(-c2ccccc2)nn1	x	x	x	n	x	x	x	x
CCC(C)Sc1cc(-c2nc3cc(C)ccn3c2NC2CCCCC2)ccc1OC (stereo not given)	n	x	x	n	n	x	x	x
CC(C)(C)NC(=O)c1ccc2nsnc2c1	n	n	n	n	n	n	x	x
CN(C)c1ccc(/C=C(/C#N)C(=O)NCc2ccccc2)o1	97.0	n	n	n	n	n	121.7	n
